Hits are enriched below; roughly 1.4% of the tested compounds scored in any of these assays.
GALR2 blocker: GALR2 (human) receptor antagonism; hit rate 0.39% among 140,000; inhibition, % at 4 µM; AID 828; GALR2-expressing cells, antagonist mode;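 further: cells stimulated with galanin 1-16 at roughly its EC80; 0% = agonist challenge control and 100% = basal control without agonist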
PTPN22 inh 2: inhibitors of human LYP (PTPN22) phosphatase | Q9Y2R2 | recombinant LYP catalytic domain, DiFMUP fluorescence | inhibition, % at 2 µM | hit rate 0.21% among 96,000;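 active means inhibition at 2 µM at or above a set limit, the screen mean plus 3 SD, cut at about 24% in these data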;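 further: 0% = DMSO with enzyme and 100% = enzyme fully blocked by orthovanadate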
Target sequence (Q9Y2R2 whole entry, looked up, the tested form may be a part): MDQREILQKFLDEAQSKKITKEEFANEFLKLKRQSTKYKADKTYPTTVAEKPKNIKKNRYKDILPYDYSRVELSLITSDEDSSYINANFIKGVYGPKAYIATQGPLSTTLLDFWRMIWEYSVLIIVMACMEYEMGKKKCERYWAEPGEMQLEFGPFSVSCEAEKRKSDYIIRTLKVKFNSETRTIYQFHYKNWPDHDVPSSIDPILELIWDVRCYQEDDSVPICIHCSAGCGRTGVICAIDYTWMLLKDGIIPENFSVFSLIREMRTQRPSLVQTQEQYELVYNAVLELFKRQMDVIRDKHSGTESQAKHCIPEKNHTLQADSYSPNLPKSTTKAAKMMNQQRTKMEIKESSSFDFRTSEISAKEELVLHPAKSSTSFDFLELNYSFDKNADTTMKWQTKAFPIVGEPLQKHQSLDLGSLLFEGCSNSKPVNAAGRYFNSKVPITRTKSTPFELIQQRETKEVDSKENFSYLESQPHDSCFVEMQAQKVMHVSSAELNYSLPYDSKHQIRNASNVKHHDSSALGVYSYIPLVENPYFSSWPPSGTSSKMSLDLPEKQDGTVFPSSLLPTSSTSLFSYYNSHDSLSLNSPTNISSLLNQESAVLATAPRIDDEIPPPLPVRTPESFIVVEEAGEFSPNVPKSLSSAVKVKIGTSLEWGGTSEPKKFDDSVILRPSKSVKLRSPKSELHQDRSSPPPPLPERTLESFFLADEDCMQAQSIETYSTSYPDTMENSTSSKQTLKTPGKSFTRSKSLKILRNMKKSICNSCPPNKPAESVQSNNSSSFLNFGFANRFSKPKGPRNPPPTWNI
S1P2 ag: agonists of human S1P2 receptor. O95136. S1P2-expressing cell line, agonist reporter read-out. activation, % at 4.5 µM. hit rate 0.46% among 97,000; in the data active means activation above about 16%;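 further: 0% = vehicle low control and 100% = maximal reference agonist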
LYP act: LYP (human) phosphatase activation; Q9Y2R2; recombinant LYP, DiFMUP fluorescence; 0 = plate median, 100 = signal doubled; hit rate 0.11% among 96,000; activation, % at 2 µM;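 active means activation at 2 µM above a set limit, the mean plus 5 SD, cut at about 37% in these data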
GALR2 agonist: GALR2 (human) receptor agonism; O43603; GALR2-expressing cells, agonist activation read-out; activation, % (concentration not given with the values); hit rate 0.48% among 140,000; in the data active means activation above about 5%, passing the limit was not always enough;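 further: 0% = vehicle buffer wells and 100% = reference agonist at full effect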
S1P2 blocker: blocks the human S1P2 receptor; inhibition, % at 5 µM; hit rate 0.21% among 97,000; AID 736; cell-based S1P2 antagonist assay, inhibition at 5 uM; O95136; in the data active means inhibition above about 45%;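 further: CRE beta-lactamase reporter cells expressing human S1P2 stimulated with S1P; 0% = agonist at EC80 alone and 100% = agonist plus reference antagonist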
GALR2 ant conf: GALR2 (human) antagonism confirmed; hit rate 60% among 480; GALR2-expressing cells, antagonist mode, inhibition; inhibition, % at 4 µM; shares compounds with GALR2 blocker;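 further: cells stimulated with galanin at about its EC80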
BLA inh counter: beta-lactamase inhibition, GALR2 counterscreen | AID 867 | shares compounds with GALR2 blocker | hit rate 36% among 480 | CHO NFAT-BLA reporter, beta-lactamase FRET, thapsigargin-stimulated | inhibition, % at 4.2 µM;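 active means inhibition above the mean inhibition across tested compounds plus 3 SD, cut at about 27% in these data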;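 further: 0% = 500 nM thapsigargin stimulated wells and 100% = unstimulated BSA only wells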
* hit, by the source's call. Unless noted, no stated cut-off is given here; in the data, active means inhibition above about 27%; inactive means the rest.

COc1ccccc1-c1coc2cc(OC(=O)/C=C/c3ccccc3)ccc2c1=O was read as GALR2 blocker 0.1 and GALR2 agonist -1.0.
CC(C)NC(=O)CSc1nncn1-c1ccccc1 was read as GALR2 blocker 27.2*, GALR2 agonist -1.4, GALR2 ant conf 11.9 and BLA inh counter 10.4.
`Cc1nc([N+](=O)[O-])c(Sc2nc3ccccc3n2C)n1Cc1ccccc1` gave GALR2 blocker 31.4*, GALR2 agonist -0.4, GALR2 ant conf 23.1 and BLA inh counter 6.2.
Screening O=C(CN(CC1CCCO1)C(=O)CCC(=O)Nc1ccccn1)NCc1ccccc1 (configuration not stated) returned GALR2 blocker 29.7*, PTPN22 inh 2 2.9, S1P2 ag -2.9, LYP act -2.5, GALR2 agonist -3.3, S1P2 blocker -3.7, GALR2 ant conf 8.2 and BLA inh counter 8.8.
For CCCCCOc1ccc(Br)cc1CSC(=N)N the results were GALR2 blocker 33.3*, GALR2 agonist 0.4, GALR2 ant conf 37.7* and BLA inh counter 76.9*.
Screening CCSc1nnc(NC(=O)C(CC)(C(F)(F)F)C(F)(F)F)s1 returned GALR2 blocker 28.0*, PTPN22 inh 2 3.9, S1P2 ag -0.5, LYP act -5.2, GALR2 agonist -2.3, S1P2 blocker -3.4, GALR2 ant conf 2.3 and BLA inh counter -1.7.
Screening O=C(Nc1ccc(NC(=O)c2sc3ccccc3c2Cl)cc1)c1ccco1 returned GALR2 blocker -3.8 and GALR2 agonist -0.1.
Screening O=C(N/N=C/C(Br)=C/c1ccccc1)c1n[nH]c2c1CCC2 returned GALR2 blocker 37.4*, PTPN22 inh 2 -10.1, S1P2 ag 0.1, LYP act 9.3, GALR2 agonist 0.0, S1P2 blocker 14.6, GALR2 ant conf 33.3* and BLA inh counter 60.2*.
Screening S=C(Nc1cccc(Cl)c1)Nc1cccc2cnccc12 returned GALR2 blocker 30.0*, GALR2 agonist -0.8, GALR2 ant conf 21.6 and BLA inh counter 10.6.
`CCCCCCN(C(=O)CCCCCN1C(=O)NC(c2ccc(-c3ccccc3)cc2)C(C(=O)OCc2ccccc2)=C1C)C(C(=O)NCCCC)c1ccc(O)cc1` (configuration not stated) gave GALR2 blocker -12.2 and GALR2 agonist -0.9.
COc1cc([N+](=O)[O-])ccc1NC(=O)CCCOc1cc(C)ccc1C was read as GALR2 blocker -7.2 and GALR2 agonist -0.6.
`Nc1c(C(=O)NCCN2CCOCC2)c2nc3ccccc3nc2n1-c1ccccc1` gave GALR2 blocker 0.7, PTPN22 inh 2 -8.8, S1P2 ag -0.3, LYP act 7.6, GALR2 agonist 2.1 and S1P2 blocker -3.9.
COCCCNC(=O)c1c(N)n(/N=C/c2cccnc2)c2nc3ccccc3nc12 was read as GALR2 blocker 6.1 and GALR2 agonist 1.7.
`O=C1N/C(=C/c2ccc(N3CCOCC3)o2)C(=O)N1c1ccccc1` gave GALR2 blocker 54.7*, GALR2 agonist -0.4, GALR2 ant conf 11.0 and BLA inh counter 13.8.
For NC(=O)c1ccc(NC(=O)COC(=O)c2c3c(nc4ccccc24)/C(=C\c2cccs2)CCC3)cc1 the results were GALR2 blocker 22.8 and GALR2 agonist 2.9.
Screening COc1ccc(-n2c(=O)c3ccccc3n(CC(=O)NC3CCCCC3)c2=O)cc1 returned GALR2 blocker -2.4, PTPN22 inh 2 13.6, S1P2 ag -6.9, LYP act -11.1, GALR2 agonist -2.3 and S1P2 blocker -7.0.
`Cc1cc(F)ccc1NCC(=O)Nc1ccccc1Br` gave GALR2 blocker -18.6 and GALR2 agonist -1.5.
For CC(=O)Nc1nc2n(n1)C(c1ccc(F)cc1)C=C(c1ccccc1)N2 (configuration not stated) the results were GALR2 blocker 30.9*, PTPN22 inh 2 -3.5, S1P2 ag -9.5, LYP act 2.1, GALR2 agonist -2.3, S1P2 blocker 56.0*, GALR2 ant conf 28.0* and BLA inh counter 45.5*.
COc1ccc(C2=NN(C(C#N)c3ccc(OC)cc3)C(c3ccccc3)C2)cc1 (configuration not stated) was read as GALR2 blocker -8.4 and GALR2 agonist -2.1.
Screening O=c1c(O)c(-c2cccs2)oc2ccccc12 returned GALR2 blocker 29.0*, PTPN22 inh 2 -4.0, S1P2 ag -6.1, LYP act 6.5, GALR2 agonist -1.7, S1P2 blocker 14.5, GALR2 ant conf 31.2* and BLA inh counter 36.7*.
Screening CCC1=Nc2cc(C(=O)NCc3ccco3)ccc2Sc2ccc(C)cc21 returned GALR2 blocker 30.8*, GALR2 agonist 1.3, GALR2 ant conf 10.5 and BLA inh counter 17.9.
`O=c1c2c(-c3cccs3)csc2ncn1-c1ccc(Br)cc1` gave GALR2 blocker 55.2*, PTPN22 inh 2 9.4, S1P2 ag 1.6, LYP act -7.9, GALR2 agonist -0.4, S1P2 blocker -38.0, GALR2 ant conf 13.4 and BLA inh counter 8.1.
CC(=O)Nc1ccccc1O was read as GALR2 blocker -8.8 and GALR2 agonist -1.1.
`O=C(OCCN1C(=O)c2cccc3c(N4CCOCC4)ccc(c23)C1=O)c1ccccc1Cl` gave GALR2 blocker 33.2*, GALR2 agonist -0.6, GALR2 ant conf 33.5* and BLA inh counter 45.7*.
Cc1nc2ccc(NS(=O)(=O)c3ccc4c(c3)OCCO4)cc2s1 was read as GALR2 blocker 33.6*, PTPN22 inh 2 -5.9, S1P2 ag -2.7, LYP act 4.4, GALR2 agonist -2.1, S1P2 blocker 21.6, GALR2 ant conf 26.1 and BLA inh counter 13.1.
Screening NC(=O)CSCc1nc2ccccc2s1 returned GALR2 blocker 30.6*, PTPN22 inh 2 11.7, S1P2 ag -3.5, LYP act -14.3, GALR2 agonist -2.8, S1P2 blocker -15.6, GALR2 ant conf 5.0 and BLA inh counter 2.5.
`COCCn1c(=N)c(C(=O)NCCc2ccccc2)cc2c(=O)n3cccc(C)c3nc21` gave GALR2 blocker -1.4, PTPN22 inh 2 -3.5, S1P2 ag 0.3, LYP act 7.0, GALR2 agonist -0.9 and S1P2 blocker -9.1.
For O=C(CCl)N(c1ccccc1)c1c[nH]c2ccccc12 the results were GALR2 blocker 36.9*, PTPN22 inh 2 -7.0, S1P2 ag -8.2, LYP act 6.8, GALR2 agonist -2.9, S1P2 blocker 27.4, GALR2 ant conf 38.2* and BLA inh counter 18.4.
For COc1ccc(C(=O)N(c2ccccc2)C2C=CS(=O)(=O)C2)cc1 (configuration not stated) the results were GALR2 blocker 30.1*, PTPN22 inh 2 6.7, S1P2 ag -1.8, LYP act -6.5, GALR2 agonist -1.4, S1P2 blocker 21.1, GALR2 ant conf 21.9 and BLA inh counter 0.4.

Assay outcomes from PubChem.
